# Source: the supplement of paper PMC10849652
# The full data set covers some 8,800 targets. This sample favours those with a hit. About 0.5% of all pairs of compound and target were hits.
# Compound: C1=CC2=NC=CN=C2C=C1/C=C/3\C(=O)NC(=O)S3
# Experiment: log2 fold change, soluble protein after heating vs DMSO (PISA); higher = thermal stabilisation; K562 lysate, 10 uM; active = over 0.2 and 3.5 SD of the protein, either way, in both replicates (recomputed)
# Method in brief: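 Quantification was by TMTpro 16plex LC-MS/MS with equalised channel sums, applied to the supernatant after 21,000xg for 90 min. Samples were crude K562 extract at 1 mg/mL protein in PBS pH 7.4 with 1 mM MgCl2, treated with 10 μM compound for 30 min, heated for 3 min across 48°C-58°C, pooled and brought to 0.5% NP-40 at 4°C. Values are log-two fold changes in thermal stability relative to solvent controls, from duplicates.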
# Sequence of UniProt Q9H0U4 (Q9H0U4 whole entry, looked up): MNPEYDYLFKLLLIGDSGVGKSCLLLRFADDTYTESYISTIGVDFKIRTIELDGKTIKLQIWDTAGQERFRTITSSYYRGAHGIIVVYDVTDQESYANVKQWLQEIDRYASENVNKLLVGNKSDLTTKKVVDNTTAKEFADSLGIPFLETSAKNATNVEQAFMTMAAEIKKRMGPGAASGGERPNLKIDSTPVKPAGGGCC
# Sequence of UniProt Q15283 (Q15283 whole entry, looked up): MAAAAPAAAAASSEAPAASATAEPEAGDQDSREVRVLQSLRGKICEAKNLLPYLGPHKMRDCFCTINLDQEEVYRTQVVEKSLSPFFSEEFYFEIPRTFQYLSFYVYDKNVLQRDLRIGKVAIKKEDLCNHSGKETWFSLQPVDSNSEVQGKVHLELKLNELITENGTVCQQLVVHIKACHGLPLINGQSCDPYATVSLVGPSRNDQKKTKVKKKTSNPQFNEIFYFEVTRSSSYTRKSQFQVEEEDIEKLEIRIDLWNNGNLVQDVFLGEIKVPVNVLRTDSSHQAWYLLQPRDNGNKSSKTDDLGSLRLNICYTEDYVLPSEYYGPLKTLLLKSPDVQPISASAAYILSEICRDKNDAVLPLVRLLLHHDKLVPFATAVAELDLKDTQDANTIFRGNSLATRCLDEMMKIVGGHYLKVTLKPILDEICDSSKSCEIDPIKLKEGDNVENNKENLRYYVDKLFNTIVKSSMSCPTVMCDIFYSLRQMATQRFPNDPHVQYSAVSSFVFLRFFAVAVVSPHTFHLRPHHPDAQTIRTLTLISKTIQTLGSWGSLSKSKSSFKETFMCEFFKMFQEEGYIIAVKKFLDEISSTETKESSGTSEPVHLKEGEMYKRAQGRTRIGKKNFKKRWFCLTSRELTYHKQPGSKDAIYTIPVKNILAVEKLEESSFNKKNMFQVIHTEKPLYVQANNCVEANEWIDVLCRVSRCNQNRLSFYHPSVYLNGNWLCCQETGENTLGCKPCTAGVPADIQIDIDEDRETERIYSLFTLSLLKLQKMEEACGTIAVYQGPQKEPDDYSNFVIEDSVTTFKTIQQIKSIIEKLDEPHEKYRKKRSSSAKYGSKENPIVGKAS
# Sequence of UniProt Q9H0R6 (Q9H0R6 whole entry, looked up): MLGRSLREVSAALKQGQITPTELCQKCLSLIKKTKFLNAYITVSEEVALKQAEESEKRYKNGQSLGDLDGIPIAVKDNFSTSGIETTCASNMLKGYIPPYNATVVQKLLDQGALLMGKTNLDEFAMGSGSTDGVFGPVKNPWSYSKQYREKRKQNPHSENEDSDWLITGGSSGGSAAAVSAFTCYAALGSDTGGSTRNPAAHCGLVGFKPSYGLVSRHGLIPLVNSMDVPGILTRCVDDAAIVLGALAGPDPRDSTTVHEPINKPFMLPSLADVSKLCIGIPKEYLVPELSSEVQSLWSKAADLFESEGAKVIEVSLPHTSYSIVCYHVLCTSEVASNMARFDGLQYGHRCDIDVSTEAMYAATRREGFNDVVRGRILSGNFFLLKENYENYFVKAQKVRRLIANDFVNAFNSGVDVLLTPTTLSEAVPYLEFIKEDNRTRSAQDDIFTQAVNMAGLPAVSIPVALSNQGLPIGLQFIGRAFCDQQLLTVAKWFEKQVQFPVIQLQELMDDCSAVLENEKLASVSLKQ
# Sequence of UniProt O75150 (O75150 whole entry, looked up): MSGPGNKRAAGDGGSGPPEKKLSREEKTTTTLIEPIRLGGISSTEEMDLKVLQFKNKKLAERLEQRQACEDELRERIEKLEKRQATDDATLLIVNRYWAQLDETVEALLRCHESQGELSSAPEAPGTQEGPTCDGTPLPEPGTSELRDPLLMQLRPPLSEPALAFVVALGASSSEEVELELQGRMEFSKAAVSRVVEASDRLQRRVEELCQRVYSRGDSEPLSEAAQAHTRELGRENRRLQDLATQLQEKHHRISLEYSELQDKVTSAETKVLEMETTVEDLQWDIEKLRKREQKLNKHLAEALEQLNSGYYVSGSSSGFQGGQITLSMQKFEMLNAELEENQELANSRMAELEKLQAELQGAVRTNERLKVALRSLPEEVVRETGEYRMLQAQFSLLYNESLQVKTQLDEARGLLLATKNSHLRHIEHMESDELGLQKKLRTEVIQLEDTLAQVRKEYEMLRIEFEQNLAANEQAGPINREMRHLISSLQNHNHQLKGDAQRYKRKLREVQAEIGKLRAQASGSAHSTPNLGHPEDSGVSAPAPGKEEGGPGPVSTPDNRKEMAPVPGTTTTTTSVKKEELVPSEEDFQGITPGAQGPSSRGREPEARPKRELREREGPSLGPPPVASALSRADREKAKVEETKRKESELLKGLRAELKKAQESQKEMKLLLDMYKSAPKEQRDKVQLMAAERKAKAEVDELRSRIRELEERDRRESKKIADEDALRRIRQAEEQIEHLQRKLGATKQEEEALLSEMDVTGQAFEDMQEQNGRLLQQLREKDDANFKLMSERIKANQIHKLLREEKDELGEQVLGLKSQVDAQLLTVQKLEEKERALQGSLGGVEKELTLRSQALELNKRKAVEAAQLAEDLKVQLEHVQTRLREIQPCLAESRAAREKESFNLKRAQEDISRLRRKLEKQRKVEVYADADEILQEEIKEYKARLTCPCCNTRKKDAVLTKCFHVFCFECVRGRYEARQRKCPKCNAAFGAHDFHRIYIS
# Sequence of UniProt P40938 (P40938 whole entry, looked up): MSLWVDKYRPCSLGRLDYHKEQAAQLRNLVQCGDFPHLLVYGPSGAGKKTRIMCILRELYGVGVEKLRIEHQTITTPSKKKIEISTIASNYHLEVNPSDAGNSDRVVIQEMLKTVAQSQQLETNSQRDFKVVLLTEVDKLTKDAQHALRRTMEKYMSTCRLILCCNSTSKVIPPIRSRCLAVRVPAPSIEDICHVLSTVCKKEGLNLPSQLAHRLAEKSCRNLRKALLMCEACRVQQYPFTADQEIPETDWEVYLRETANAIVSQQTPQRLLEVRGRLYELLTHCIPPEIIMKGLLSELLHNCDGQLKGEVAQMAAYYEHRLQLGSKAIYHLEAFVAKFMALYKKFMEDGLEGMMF
# Sequence of UniProt P23443 (P23443 whole entry, looked up): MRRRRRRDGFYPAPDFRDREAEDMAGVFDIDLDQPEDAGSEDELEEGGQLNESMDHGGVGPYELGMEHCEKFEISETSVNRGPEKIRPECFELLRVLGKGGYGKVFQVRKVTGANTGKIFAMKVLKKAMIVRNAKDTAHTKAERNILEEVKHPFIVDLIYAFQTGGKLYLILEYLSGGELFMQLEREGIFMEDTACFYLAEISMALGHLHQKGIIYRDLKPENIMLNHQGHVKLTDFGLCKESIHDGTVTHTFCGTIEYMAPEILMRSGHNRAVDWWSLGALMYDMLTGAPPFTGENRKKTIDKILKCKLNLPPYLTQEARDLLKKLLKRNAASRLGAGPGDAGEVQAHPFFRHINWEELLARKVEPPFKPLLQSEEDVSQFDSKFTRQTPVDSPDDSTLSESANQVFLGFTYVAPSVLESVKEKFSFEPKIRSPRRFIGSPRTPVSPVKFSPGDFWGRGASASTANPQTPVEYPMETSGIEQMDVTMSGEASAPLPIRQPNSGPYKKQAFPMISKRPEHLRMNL
# Sequence of UniProt Q9HBH5 (Q9HBH5 whole entry, looked up): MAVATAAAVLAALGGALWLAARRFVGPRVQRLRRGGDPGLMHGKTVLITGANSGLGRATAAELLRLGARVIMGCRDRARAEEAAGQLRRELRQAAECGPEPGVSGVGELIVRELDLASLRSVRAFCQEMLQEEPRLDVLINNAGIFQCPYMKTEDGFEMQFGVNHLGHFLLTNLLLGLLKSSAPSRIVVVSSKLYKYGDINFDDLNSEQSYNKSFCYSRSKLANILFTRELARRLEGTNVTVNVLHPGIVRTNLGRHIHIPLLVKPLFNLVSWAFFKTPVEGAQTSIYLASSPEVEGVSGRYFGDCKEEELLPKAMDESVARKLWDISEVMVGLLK
# Sequence of UniProt Q15404 (Q15404 whole entry, looked up): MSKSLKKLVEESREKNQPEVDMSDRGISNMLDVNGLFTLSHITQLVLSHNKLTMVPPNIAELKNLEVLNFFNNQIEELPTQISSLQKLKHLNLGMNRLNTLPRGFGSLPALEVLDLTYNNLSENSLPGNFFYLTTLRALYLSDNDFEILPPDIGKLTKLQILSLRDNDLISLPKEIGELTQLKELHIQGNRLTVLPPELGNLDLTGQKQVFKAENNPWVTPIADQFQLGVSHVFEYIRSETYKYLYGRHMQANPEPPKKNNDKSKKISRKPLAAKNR
# Sequence of UniProt Q99708 (Q99708 whole entry, looked up): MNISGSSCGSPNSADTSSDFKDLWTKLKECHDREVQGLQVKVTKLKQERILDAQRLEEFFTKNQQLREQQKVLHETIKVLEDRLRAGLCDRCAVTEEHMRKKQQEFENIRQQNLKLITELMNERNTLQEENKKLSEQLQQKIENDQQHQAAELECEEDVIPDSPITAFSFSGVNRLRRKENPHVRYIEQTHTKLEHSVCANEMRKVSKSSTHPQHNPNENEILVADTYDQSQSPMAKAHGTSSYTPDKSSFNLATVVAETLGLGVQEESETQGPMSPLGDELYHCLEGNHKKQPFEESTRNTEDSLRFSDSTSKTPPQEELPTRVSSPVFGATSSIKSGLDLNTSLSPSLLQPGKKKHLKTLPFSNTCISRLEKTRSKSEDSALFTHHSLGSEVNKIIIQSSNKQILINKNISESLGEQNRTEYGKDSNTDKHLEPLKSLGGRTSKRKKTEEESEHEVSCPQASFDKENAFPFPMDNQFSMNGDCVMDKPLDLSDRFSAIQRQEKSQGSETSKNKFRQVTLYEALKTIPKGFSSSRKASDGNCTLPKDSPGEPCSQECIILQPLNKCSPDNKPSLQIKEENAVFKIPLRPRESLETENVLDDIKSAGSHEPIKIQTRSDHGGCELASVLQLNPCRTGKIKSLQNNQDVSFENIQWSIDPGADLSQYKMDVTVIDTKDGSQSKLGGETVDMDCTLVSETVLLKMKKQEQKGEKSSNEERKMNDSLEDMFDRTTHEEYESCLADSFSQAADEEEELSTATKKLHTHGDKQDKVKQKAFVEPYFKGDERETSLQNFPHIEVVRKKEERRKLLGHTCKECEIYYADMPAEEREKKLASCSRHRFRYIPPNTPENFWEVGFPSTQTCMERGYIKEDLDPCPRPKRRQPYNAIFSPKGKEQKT
row,Target,log2 fold change
1,SEC62 (UniProt Q99442),-0.021 (inactive)
2,RPL28 (UniProt P46779),-0.037 (inactive)
3,SBF1 isoform 4 (UniProt O95248),-0.005 (inactive)
4,SEC16A isoform 5 (UniProt O15027),-0.031 (inactive)
5,SEH1L isoform 1 (UniProt Q96EE3),0.014 (inactive)
6,RDH14 (UniProt Q9HBH5),0.037 (inactive)
7,RFC3 (UniProt P40938),0.005 (inactive)
8,RAB1B (UniProt Q9H0U4),-0.002 (inactive)
9,RRAGA (UniProt Q7L523),0.118 (inactive)
10,RAB3IL1 (UniProt E9PK89),-0.048 (inactive)
11,RBM42 (UniProt Q9BTD8),-0.018 (inactive)
12,RBSN (UniProt Q9H1K0),-0.004 (inactive)
13,RAC2 (UniProt P15153),-0.01 (inactive)
14,RSU1 (UniProt Q15404),-0.011 (inactive)
15,RPL37A (UniProt P61513),-0.03 (inactive)
16,QRSL1 (UniProt Q9H0R6),-0.111 (inactive)
17,RBBP8 isoform 2 (UniProt Q99708),0.295 (active)
18,RASA2 (UniProt Q15283),-0.028 (inactive)
19,RIOK3 (UniProt O14730),-0.011 (inactive)
20,RMC1 (UniProt Q96DM3),0.004 (inactive)
21,RPS6KB1 (UniProt P23443),-0.001 (inactive)
22,RCAN1 (UniProt P53805),-0.04 (inactive)
23,RNF40 (UniProt O75150),-0.016 (inactive)
